Shown are actives, neighbours in structure and some others; about 22% of the full set was active somewhere.
Shiga toxin inh: A qHTS for Small Molecule Inhibitors of Shiga Toxin | Vero cells, Shiga toxin protein synthesis inhibition reporter | inhibition, % at 38.7 µM | 290,000 compounds, 9.2% hits | AID 2315, 2010; in the data active = inhibition mostly above about 28%, no sharp cut-off; inactive = mostly below about 43%; also: 0% is about no effect
Cycloheximide cs: Cycloheximide Counterscreen for Small Molecule Inhibitors of Shiga Toxin | 300,000 compounds, 12% hits | AID 2314, 2010 | cell reporter, cycloheximide protein synthesis inhibition counterscreen | max response, %; in the data active = max response mostly above about 13%, no sharp cut-off; inactive = mostly below about 14%; also: read at 38.3 µM for the half of the compounds with a filed dose; 0% is about no effect
Pf growth 96h: Primary qHTS for delayed death inhibitors of the malarial parasite plastid, 96 hour incubation. 320,000 compounds, 6.9% hits. P. falciparum luciferase reporter growth, 96 h. AID 504834, 2011. Potency, µM (top dose mostly 28.7 µM), inactives show top-dose activity change, negative = inhibition, actives largely listed as inhibitors; also: potency is read from the fitted curve at half-maximal effect; % is scaled to controls: 0 for no effect and ±100 for the full control effect
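P. falciparum expressing integrated firefly luciferase, in erythrocytes at 2% hematocrit, 0.05% parasitemia, incubated with compounds 96 h at 37 C, 5% CO2. Growth inhibition read as loss of luminescence; two-generation exposure targets delayed-death apicoplast inhibitors.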
Pf growth 48h: Primary qHTS for delayed death inhibitors of the malarial parasite plastid, 48 hour incubation. P. falciparum luciferase growth in erythrocytes, 48 h. Potency, µM (doses to about 28.7 µM), for inactives: at the top dose activity change, negative = inhibition, actives largely listed as inhibitors. 310,000 compounds, 5.9% hits; also: potency is read from the fitted curve at half-maximal effect; % is scaled to controls: 0 for no effect and ±100 for the full control effect
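Parasite viability was followed by luminescence of a genomically integrated firefly luciferase. Cultures held 0.1% parasitemia at 2% hematocrit (final), incubated under 5% CO2 at 37 C.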
LmPK inh: qHTS Assay for Inhibitors of Leishmania Mexicana Pyruvate Kinase (LmPK); Q27686; purified LmPK, Kinase-Glo ATP luminescence, 1 h; Potency, µM (top dose mostly 57.5 µM), without a hit: at the top dose activity change, negative = inhibition, most hits filed as inhibitors; 290,000 compounds, 0.37% hits; AID 1721, 2009; also: potency is read from the fitted curve at half-maximal effect; % is scaled to controls: 0 for no effect and ±100 for the full control effect
Target sequence (Q27686 whole entry, looked up): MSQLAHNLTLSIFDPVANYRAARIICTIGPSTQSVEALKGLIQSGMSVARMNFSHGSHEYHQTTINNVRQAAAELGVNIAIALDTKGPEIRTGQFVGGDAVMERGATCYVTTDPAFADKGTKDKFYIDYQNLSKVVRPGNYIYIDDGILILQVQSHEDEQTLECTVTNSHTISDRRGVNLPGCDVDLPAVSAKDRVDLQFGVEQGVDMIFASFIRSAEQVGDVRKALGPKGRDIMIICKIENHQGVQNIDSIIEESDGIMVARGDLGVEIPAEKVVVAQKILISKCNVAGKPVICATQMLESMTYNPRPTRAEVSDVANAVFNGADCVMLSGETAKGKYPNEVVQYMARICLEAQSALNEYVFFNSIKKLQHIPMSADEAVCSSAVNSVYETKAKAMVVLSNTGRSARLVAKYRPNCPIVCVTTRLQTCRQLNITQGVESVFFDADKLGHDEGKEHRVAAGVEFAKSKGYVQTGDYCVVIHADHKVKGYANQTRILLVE
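Purified LmPK (0.1 nM) converted ADP (0.1 mM) to ATP with PEP (0.5 mM) in imidazole buffer pH 7.2 with KCl and MgCl2, 1 h at room temperature. ATP was read by Kinase-Glo luminescence; data normalized to uninhibited and no-enzyme controls.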
An asterisk follows results filed as active; i = inactive; ? = inconclusive; · = no result given; [ ] = dose if it differs, or a comment. Unless noted, calls follow the shape of the dose curve; as a rule, active = well fitted inhibition curve with a large enough effect; inconclusive = small, poorly fitted or top-dose-only effect, or another doubt; inactive = no such curve, though single readings can be large or run the other way.

SMILES	Shiga toxin inh	Cycloheximide cs	Pf growth 96h	Pf growth 48h	LmPK inh
COc1cc(OC)cc(C(=O)NC(=S)Nc2ccc(NC(=O)c3ccco3)cc2)c1	1.5	-1.2	19.8%	9.2%	-1.6%
CCOCCOC(=O)C1=C(C)Nc2ccc(C)cc2S1	50.4	21.8*	45.4%	?	-0.1%
Cc1cnc(NC(=O)Cc2c[nH]c3ccccc23)s1	52.9	67.1*	?	-24.5%	9.2%
c1ccn(-c2ccc(N3CCOCC3)cc2)c1	49.0*	37.9*	105.8%	?	-17.7%
Cc1ccc(C(=O)OCc2cc(=O)n3c(C)csc3n2)s1	·	·	-9.4%	-8.9%	·
CCn1c(-c2cc(-c3cc(OC)ccc3OC)nc3ccccc23)n[nH]c1=S	-11.0	10.5	0.37µM*	·	-23.4%
COc1ccc(Cl)cc1N(CC(=O)N1CCCC1)S(=O)(=O)c1ccc(C)cc1	-2.0	-1.5	?	-27.5%	-1.1%
CC(O)c1nc2ccccc2n1Cc1nnc(-c2ccc(Cl)cc2)o1 (centres undefined)	28.4	21.4*	-17.4%[5.75 µM]	-14.9%	-1.1%
O=c1c2c(nc3cc(-c4ccc(F)cc4)[nH]n13)CCCC2	73.9*	39.4*	29.5%	400.6%	-15.4%
FC(F)Sc1ccc(-n2c(-c3ccc(Cl)cc3)c[n+]3c2CCC3)cc1	10.0	1.9	?	?	2.2%
Cc1cc(C)nc(SCc2ccc(Cl)cc2)n1	6.6	-3.4	?	3.7%	-4.0%
O=C(NNC(=O)c1ccccc1O)c1cccc(Br)c1	51.4*	25.4*	2.9%	81.7%	4.8%
Cn1c(O)c(N=Nc2ccccc2[N+](=O)[O-])c2ccccc21	74.9*	31.3*	i	76.8%	3.3%
CC(=O)c1ccc(NC(=O)C2CCCC2)cc1	1.2	9.4*	44.9%	22.3%	3.5%
O=C(NNC1=C(C(=O)C(F)(F)F)CCC1)c1cccc(O)c1	64.3*	31.1*	45.1%	127.7%	4.1%
Cc1ccc(-c2csc(NC(=O)c3cccc([N+](=O)[O-])c3)n2)cc1	-2.4	-3.0	41.2%	60.5%	0.9%
O=C(O)c1ccc(/C=N/NC(=O)c2ccc3c(c2)OCCO3)cc1	22.4	20.8*	?	-29.9%	-2.5%
CN1C(=O)c2ccccc2NC(=O)C1Cc1ccccc1 (centres undefined)	-10.4	0.6	11.7µM*	6.5%	0.8%
CCCOC(=O)c1ccc(-c2c(C)noc2-c2ccc(OC)cc2O)o1	-17.3	-1.1	·	0.738µM*	6.4%
CCC(C)c1ccc(NC(=O)c2c([N+](=O)[O-])cnn2CC)cc1 (centres undefined)	44.1	19.5*	5.22µM*	-47.4%	-4.8%
Cn1c(SCC(=O)N2CCN(S(=O)(=O)c3ccc(Cl)cc3)CC2)nc2ccccc21	6.0	-1.7	10.4µM*	·	8.6%
Nn1c(SCC(=O)Nc2ccc(N3CCOCC3)cc2)nnc1-c1ccccc1F	·	·	142.7%	126.7%	·
CCc1ccc(OCc2ccc(C(=O)O)o2)cc1	101.1*	64.3*	6.6%	207.4%	2.9%
COc1cccc(C(=O)N2CCN(Cc3ccccc3Br)CC2)c1	-8.0	-2.1	?	25.2%	0.5%
COc1ccc(Cn2cc(F)c(=O)n(CCC(C)C)c2=O)cc1[N+](=O)[O-]	2.9	6.2	?	-23.1%	0.7%
SMILES	Shiga toxin inh	Cycloheximide cs	Pf growth 96h	Pf growth 48h	LmPK inh
COc1ccc2nc(NC(=O)C3CCN(S(=O)(=O)c4cccs4)CC3)sc2c1	13.9	-1.0	·	13.1µM*	-3.4%
O=C(Nc1ccc(N2CCOCC2)c([N+](=O)[O-])c1)c1ccco1	69.7*	20.2*	-22.0%	19.7%	-2.9%
O=C1NC(=S)N/C1=C\c1ccc(Oc2ccc(C(F)(F)F)cc2[N+](=O)[O-])c(Cl)c1	2.9	-5.3	10.7%	7.2%	-4.0%
O=C(CC1C(=O)NCCN1Cc1ccc(Cl)c(F)c1)NC1CCCCC1 (centres undefined)	-5.2	-0.9	?	-1.7%	-11.6%
Cc1ccoc1C(=O)NCCNc1ccc(Cl)cc1[N+](=O)[O-]	27.3	14.4*	?	24.6%	5.2%
O=C(NCC(=O)N1CCN(S(=O)(=O)c2c(F)cccc2F)CC1)c1ccccc1F	·	·	-0.2%	-8.1%	·
Cc1ccc(CN2CCC(CNC(=O)c3ccc(NC(=O)C4=CSCCO4)cc3)CC2)cc1	22.4	9.9	?	?	2.9%
CC(OC(=O)COc1ccccc1[N+](=O)[O-])C(=O)Nc1ccc(N2CCOCC2)cc1 (centres undefined)	73.2	20.7	3.2%	50.9%	-0.5%
COc1ccccc1N(CC(O)COc1ccccc1)S(=O)(=O)c1ccccc1 (centres undefined)	-3.3	-2.6	?	?	3.2%
NC(=O)CNC(=O)[C@@H]1CC2(CC(c3ccc(Cl)cc3)=NO2)CN1C(=O)c1ccccc1 (some centres undefined)	22.3	2.9	?	4.8%	-1.1%
C=CCn1cc(C(=O)NCc2ccc3c(c2)OCO3)c(=O)c2cc(S(=O)(=O)N(CC)CC)ccc21	-8.0	-2.9	?	11.7µM*	2.0%
COc1cccc(NC(=O)CSc2nnc(-c3ccc(C)cc3)o2)c1	45.2*	27.8*	?	·	9.5%
COc1cc(/C=N/NC(=O)C(=O)NCC2CCCO2)cc(Cl)c1O (centres undefined)	11.6	-1.7	33.8%	19.4%	-2.2%
Cc1cccc(Cc2nnc(CCC(=O)N(C)Cc3ccncc3C)o2)c1	38.9	7.8	11.4%	8.5%	-6.9%
Cc1ccc(S(=O)(=O)N2CCCCC2)cc1NC(=O)CSCC(=O)O	-15.8	-1.8	-43.2%[5.75 µM]	-12.6%	2.3%
COC(=O)C(c1ccccc1Cl)N1CCc2sccc2C1 (centres undefined)	-5.6	-5.1	10.7µM*	?	·
COc1ccccc1N1CCN(CC(=O)Nc2c(C)n(C)n(-c3ccccc3)c2=O)CC1	-16.3	-4.6	17.7%	19.0%	-4.0%
